Measurements: paper PMC4336329 (PLoS ONE, 2015)
The whole screen tested about 310,000 compounds, of which about 14,000 (4.5%) showed an effect of 50% or more. Effects have a minus sign here. For the sample, strong results were picked, then their nearest neighbours and some compounds at random.

Target: human ether-à-go-go-related gene (hERG) potassium channel (human, UniProt Q12809)
Test: primary screen, population patch clamp on CHO cells stably expressing hERG; higher = less effect of the substance
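Also: peak tail current of the secondary pulse compared with the same well before compound.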

Sequence of human ether-à-go-go-related gene (hERG) potassium channel (Q12809 whole entry, looked up): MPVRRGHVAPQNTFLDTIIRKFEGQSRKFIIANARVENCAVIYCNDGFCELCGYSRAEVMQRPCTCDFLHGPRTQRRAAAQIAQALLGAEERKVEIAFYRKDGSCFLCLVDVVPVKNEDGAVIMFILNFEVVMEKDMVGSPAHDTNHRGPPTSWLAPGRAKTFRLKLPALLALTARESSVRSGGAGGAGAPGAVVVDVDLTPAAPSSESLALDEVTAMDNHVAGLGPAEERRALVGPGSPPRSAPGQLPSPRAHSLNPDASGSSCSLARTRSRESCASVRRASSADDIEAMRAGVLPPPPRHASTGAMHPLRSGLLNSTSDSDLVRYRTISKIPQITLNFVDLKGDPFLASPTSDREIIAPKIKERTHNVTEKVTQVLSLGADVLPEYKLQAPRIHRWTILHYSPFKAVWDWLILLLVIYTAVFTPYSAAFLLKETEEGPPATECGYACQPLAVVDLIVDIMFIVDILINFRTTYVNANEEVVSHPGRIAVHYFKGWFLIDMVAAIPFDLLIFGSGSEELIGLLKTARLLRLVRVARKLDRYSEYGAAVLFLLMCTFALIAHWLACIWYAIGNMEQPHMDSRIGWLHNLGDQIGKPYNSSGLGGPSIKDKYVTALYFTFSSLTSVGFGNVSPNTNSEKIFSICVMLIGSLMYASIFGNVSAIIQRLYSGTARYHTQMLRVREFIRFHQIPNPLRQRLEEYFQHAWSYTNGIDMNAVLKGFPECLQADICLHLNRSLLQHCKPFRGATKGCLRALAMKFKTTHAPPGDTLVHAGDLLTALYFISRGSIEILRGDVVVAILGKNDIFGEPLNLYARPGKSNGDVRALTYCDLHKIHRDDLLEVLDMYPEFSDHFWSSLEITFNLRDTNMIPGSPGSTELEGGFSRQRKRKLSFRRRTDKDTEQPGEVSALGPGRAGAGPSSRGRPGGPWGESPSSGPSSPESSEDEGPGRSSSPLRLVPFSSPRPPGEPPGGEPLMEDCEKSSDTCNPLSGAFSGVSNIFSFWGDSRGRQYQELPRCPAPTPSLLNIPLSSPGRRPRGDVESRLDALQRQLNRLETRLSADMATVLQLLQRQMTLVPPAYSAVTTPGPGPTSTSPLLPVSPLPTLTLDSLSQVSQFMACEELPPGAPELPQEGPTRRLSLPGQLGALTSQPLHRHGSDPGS

Row | SMILES | hERG current change (%, negative = inhibition) at 10uM
1 | CCCNC(=O)COC(=O)c1ccccc1OCc1ccc(Cl)cc1 | -0.354%
2 | CCOC(=O)c1c(NC(=O)Cn2nc(C(F)(F)F)cc2C)sc2c1CCC2 | -4.65%
3 | COc1ccc(C(O)P(=O)(OCc2ccccc2)c2ccc(N(C)C)cc2)cc1 (stereo not shown) | 15.4%
4 | CCOC(=O)/C(C#N)=N/Nc1ccc(S(=O)(=O)Nc2cc(OC)nc(OC)n2)cc1 | -13.1%
5 | COc1ccc(NC(=O)C2CCCN(c3c4c(nc5ncnn35)CCC4)C2)cc1OC (stereo not shown) | -11.7%
6 | CCC(C)NC(=O)CSc1nc2ccccc2c(=O)n1-c1c(C)n(C)n(-c2ccccc2)c1=O (stereo not shown) | 1.66%
7 | CC1=NN(C(=O)c2cccc(Cn3nc(C)c([N+](=O)[O-])c3C)c2)C(O)(C(F)(F)F)C1 (stereo not shown) | 0.484%
8 | c1ccc(OCCCCN2CCCCC2)cc1 | 1.35%
9 | COC(=O)CCCC1=CC2=CC(=O)C(C)(OC(=O)c3cnc4ccccc4n3)C(=O)C2=CO1 (stereo not shown) | 7.07%
10 | CC1CC1C(=O)OCC(=O)NC(=O)c1ccccc1 (stereo not shown) | 6.93%
11 | CCOC(=O)c1nc2cc3n(c(CC(C)C)c-2c1C)CC(C)=C3C.Cl | -74%
12 | CCCCN(CC)C(=O)/C=C/c1cccc([N+](=O)[O-])c1 | -63.5%
13 | COc1ccc(C2C(=O)N(C3CCCCC3)CC(=O)N2C2CCCCC2)cc1 (stereo not shown) | -51.7%
14 | COc1cccc(Nc2nc(CN3CCOCC3)nc3sc4c(c23)CCCC4)c1 | -53.1%
15 | COc1ccc(CN2CCN(CC(=O)Nc3ccccc3C(=O)NC3CC3)CC2)cc1F | -91.3%
16 | O=C(NCc1ccccc1)N1CCN(c2ccccc2F)CC1 | 1.22%
17 | COc1ccc(C(=S)N2CCN(C)CC2)cc1Br | -9.51%
18 | CCOC(=O)N1CC(=O)Nc2ccc(Br)cc2C1c1ccccc1 (stereo not shown) | -24.4%
19 | COCCn1c(SCC(=O)NCc2ccc3c(c2)OCO3)nc2ccccc2c1=O | -42.4%
20 | CC(=O)N(c1ccccc1)c1nc(C)cc(C)c1C#N | 12.1%
21 | CC(c1ccco1)N(C(=O)c1ccc(S(=O)(=O)N2CCCCC2)cc1)c1ccccn1 (stereo not shown) | -4.75%
22 | O=C(Nc1nccs1)c1ccc2c(c1)C(=O)N(Cc1cccnc1)C2=O | -4.17%

Row | SMILES | hERG current change (%, negative = inhibition) at 10uM
23 | Cc1ccc(/C=C/C(=O)N2CCN(c3ccc(F)cc3)CC2)o1 | -15.8%
24 | Cc1ccc(C2CC(=O)C=C(NCc3ccccc3)C2)cc1 (stereo not shown) | -38.8%
25 | CCCCCn1nc(C(=O)N(CCOC)c2c(N)n(CCCC)c(=O)[nH]c2=O)c2ccccc2c1=O | -3.44%
26 | O=C(COc1ccc([N+](=O)[O-])cc1)NCc1ccncc1 | -67.6%
27 | Fc1ccc(C(c2nnnn2Cc2cccs2)N2CCN(C3CCCCC3)CC2)cc1 (stereo not shown) | -60.3%
28 | CCCOc1ccc(C2=CSC3=NCCN23)cc1[N+](=O)[O-] | -73.6%
29 | O=C(CSc1ncccn1)NCc1ccc2c(c1)OCO2 | 11.9%
30 | CCCCCCCNC(=O)C1(CC2CC(c3ccc(Cl)cc3)=NO2)CCN(C(=O)Cc2ccc(F)cc2)CC1 (stereo not shown) | -11%
31 | Cc1csc(SCCN2C(=O)c3ccccc3C2=O)n1 | 2.6%
32 | Cc1ccc(NC(=O)c2cnc(N3CCN(c4ccccn4)CC3)c3ccccc23)c(Br)c1 | 10.7%
33 | CCCCCCCC1c2c(c(C)c(C)oc2=O)Oc2c(C)c(C)oc(=O)c21 | 11.9%
34 | COc1ccc(NC(=O)CSc2nc(=O)n(CCN3CCOCC3)c3c2CCC3)cc1 | 0.105%
35 | CCOC(=O)N1CCN(CC(O)COc2ccc(C)c(C)c2)CC1.Cl (stereo not shown) | 6.64%
36 | Cc1ccc(OCc2nnc(SCC(=O)Nc3sc(C)c(C)c3C#N)n2C)cc1 | 12.8%
37 | Cc1cccc2nc(CSc3nnc(N)s3)cn12 | -9.23%
38 | Cc1nc(C)c(C(=O)NNS(=O)(=O)c2ccccc2)s1 | 8.26%
39 | COc1ccc(S(=O)(=O)Nc2cccc(-n3cnnn3)c2)cc1 | 1.11%
40 | COc1ccc(CCN(C)C(=S)Nc2cccc(C)c2)cc1OC | 5.19%
41 | Cc1cccc(-n2nc([N+](=O)[O-])c(N3CCN(C(=O)c4ccco4)CC3)[n+]2[O-])c1 | -68.7%
42 | CCn1c(-c2cc(-c3ccc(C)cc3)nc3ccccc23)n[nH]c1=S | 11.4%
43 | CC(CCc1ccccc1)NC(=O)CN1CCN(Cc2ccc(Cl)cc2)C1=O (stereo not shown) | -53.2%
44 | CN1CCN(NC(=O)c2cc(S(=O)(=O)Nc3ccc(Cl)cc3)ccc2Cl)CC1.Cl | 5.84%

Row | SMILES | hERG current change (%, negative = inhibition) at 10uM
45 | c1ccc(-n2nnnc2NC2CCCCC2)cc1 | 11%
46 | Cc1ccc(-c2nc(N3CCN(C)CC3)c3ccccc3n2)cc1.Cl | -59.9%
47 | CCOC(=O)CSc1nnc(-c2ccccc2NC(=O)c2ccccc2)o1 | 12.2%
48 | CCOc1cc(/C=N\Nc2ncc(F)c(N3CCOCC3)n2)ccc1Oc1nc(Cl)ncc1F | -51.8%
49 | O=C(NC1(C(=O)NC2CCCCC2)CCCCC1)c1ccccn1 | 2.56%
50 | Cc1ccc(-c2nnc(N)o2)cc1 | 9.43%
51 | CC(Sc1ccc(S(=O)(=O)N2CCOCC2)cn1)C(=O)Nc1ccc(Cl)cc1Cl (stereo not shown) | -56.1%
52 | COc1ccc(N2CCN(C(=O)c3cc(=O)c4cc(C)ccc4o3)CC2)cc1 | -38.1%
53 | CC1CCc2cc(F)cc3c(O)c(C(=O)NCCN(C)C)c(=O)n1c23.Cl (stereo not shown) | -1%
54 | c1cncc(-c2nc(NCC3CCCO3)c3ccccc3n2)c1 (stereo not shown) | 7.02%
55 | O=C1c2ccccc2S(=O)(=O)N1CC(O)Cn1c2ccccc2c2ccccc21 (stereo not shown) | 3.03%
56 | CCOc1ccccc1NC(=O)CN1CCN(C(=O)C2CCCO2)CC1 (stereo not shown) | -10.6%
57 | CSc1nc2sc3c(c2c(=O)[nH]1)CC(C)(C)OC3 | 13.8%
58 | COC(=O)c1sc(S(=O)(=O)Nc2ccc(Br)cc2)c(C(=O)OC)c1C | 2.75%
59 | COc1ccc(-c2cc(C(F)(F)F)n3nc(C(=O)NCCCn4ccnc4)cc3n2)cc1 | -41%
60 | COc1ccc(N2CCN(c3ccc([N+](=O)[O-])cc3Cl)CC2)cc1 | -12.1%
61 | Cc1nnc(Sc2cc(C(=O)NCCCN(C)Cc3ccccc3)c3ccccc3n2)s1 | -56.2%
62 | O=C(CCC(=O)c1ccc(F)cc1)Nc1ccccc1Cl | 1.71%
63 | Cc1nnc(SCC(=O)NCc2cccs2)n1-c1ccccc1 | 1.68%
64 | COCCN(Cc1cc2cc3c(cc2nc1Cl)OCO3)C(=O)Nc1ccc(F)cc1 | -30%
